Results on 100 molecules are retold here after PubChem BioAssay AID1259343 (VanderVen Lab, College of Veterinary Medicine, Cornell …, 2017).

The whole screen tested about 6,200 compounds, of which about 2,900 (47%) were called active. Cut-off read from the data, not from the text of the source: active = inhibition above about 50%; inactive = the rest. The set was probably picked from earlier hits. The list shows a part of the results.

The term inhibition denotes the drop in the measured response relative to a control, in per cent.

This test can be described thus: Mycobacterium tuberculosis growth inhibition, primary screen (AID 1259343). The following applies: inhibition: at 10 µM, stronger effect = higher value; outcome: 10 uM.
On to `CC(NS(=O)(=O)c1ccccc1C#N)c1ccc(-n2ccnc2)cc1` (stereo not given), for which the inhibition is -48.9% (inactive).

For `C=CCSc1nc(N)c(C#N)c(CC)c1C#N`, the inhibition is 58.6% (active).

For `O=C(CCC1CCCCC1)Nc1ccc(-n2cccn2)cc1`, the inhibition is 37.5% (inactive).

For `CCOC(=O)C1(Cc2cccc(Cl)c2)CCCN(C(=O)CCC(F)(F)F)C1` (stereo not given), the inhibition was -43.9% (inactive).

For the molecule `O=C1N(c2ccc3c(c2)OCO3)C(c2ccc3c(c2)OCO3)C1(F)F` (stereo not given), the inhibition was 102% (active).

Regarding `COc1ccc(CC(=O)N2CCC(c3nc(-c4ccc(Cl)cc4F)no3)CC2)cc1`, the inhibition is 89% (active).

As to `NC(=O)c1c(NC(=O)CC23CC4CC(CC(C4)C2)C3)sc2c1CCC2`, the inhibition is 70.6% (active).

As to `COc1ccc(NCc2ccc(OC)c(Br)c2)cn1`, the inhibition is -17.8% (inactive).

Regarding `CCN(CC1COc2ccccc2O1)C(=O)NCc1sccc1C` (stereo not given), the inhibition is -23.5% (inactive).

In the case of `Cc1cccc(OC(C)C(=O)Nc2nc(C(C)C)cs2)c1` (stereo not given), the inhibition was 29.5% (inactive).

`N#CC1(c2ccccc2)CCC2(CC1)N=C(N)Nc1nc3cc4c(cc3n12)OCCCO4` (stereo not given): the inhibition was 45.8% (inactive).

In the case of `COc1ccc2c(Cl)c(C(=O)O)sc2c1Cl`, the inhibition is 19.7% (inactive).

Turning to `COCc1ccc(CN2CCC(C(=O)Nc3cccc(-c4cccc(Cl)c4)c3)CC2)o1`, the inhibition is 62.3% (active).

Turning to `CC(C)c1cccc(-c2nc3c(NCCc4ccncc4)nccc3[nH]2)c1`, the inhibition was 51.9% (active).

Take `Cc1nn2c(-c3cccc(C(F)(F)F)c3)cc(C(=O)O)nc2c1-c1ccccc1`: the inhibition was 89.3% (active).

Turning to `C=CCN1C(=O)C(=O)N(CC2CCCCC2)C1=O`, the inhibition was 43.2% (inactive).

For `Cc1cc(CN2CCN(c3c(Br)cnc4nc(-c5ccc(N6CCN(C)CC6)cc5)[nH]c34)CC2)no1`, the inhibition is 23.4% (inactive).

Consider `Cc1cccc(CSc2ncnc3c2nnn3Cc2ccc(F)cc2)c1`, for which the inhibition is 15.2% (inactive).

Turning to `Cc1cccc(N2CCN(C(=O)c3cc(COc4ccc(F)c(F)c4)on3)CC2)n1`, the inhibition was 52.2% (active).

For the molecule `Cc1ccccc1CSc1nc2c(c(=O)n1C)SCC2`, the inhibition is 45.6% (inactive).

Take `COCc1cccc(C(=O)Nc2ccc(C(C)(C)C)cc2)c1`: the inhibition was 60.8% (active).

On to `CCN=c1scc(-c2ccco2)n1N=Cc1ccc2c(c1)OCO2`, for which the inhibition is 23.9% (inactive).

Consider `O=C(NC1CCS(=O)(=O)C1)c1ccc(-c2ccc(F)cc2)s1` (stereo not given), for which the inhibition was 79% (active).

Turning to `CC(C)c1cc(C(=O)NC2CCN(c3cccc(F)c3)CC2)n[nH]1`, the inhibition was 41.4% (inactive).

As for `CC(C)(C)OC(=O)c1cccc(NC2Cc3ccccc3C2)c1`, the inhibition is 29.1% (inactive).

For `O=C(NCCc1ccc(F)cc1)c1ccc(-c2cccc(Cl)c2)s1`, the inhibition is 28.2% (inactive).

As to `CCCS(=O)(=O)N1CCc2[nH]c3ccc(F)cc3c2C1`, the inhibition was 22.7% (inactive).

On to `O=C(CCc1ccccc1)C1CCCN(Cc2nc(CC3CC3)no2)C1` (stereo not given), for which the inhibition result is “inactive”.

As for `Cc1c(C(=O)NCc2ccc(Cl)c(Cl)c2)sc(=O)n1Cc1ccccc1F`, the inhibition was -10.2% (inactive).

Turning to `Oc1ccc(Nc2nc3nonc3nc2Nc2cccc(Br)c2)cc1`, the inhibition was 49.2% (inactive).

As for `O=C(NCC(O)COc1cccc(Cl)c1Cl)C1CC1c1ccco1` (stereo not given), the inhibition was 12.8% (inactive).

Take `CCOC(=O)C1CCCN(c2oc(-c3ccc(Cl)cc3)nc2C#N)C1` (stereo not given): the inhibition was 12.5% (inactive).

As to `Cc1ccc2[nH]cc(-c3cccc(OCC(N)=O)c3)c2c1`, the inhibition is 72.6% (active).

For `CCSc1nc2c(c(C3CC=CCC3)c1C#N)CCC2` (stereo not given), the inhibition was 45.2% (inactive).

For the molecule `N#Cc1cccc(NCc2c(F)cccc2Cl)c1`, the inhibition was 30.2% (inactive).

As for `Clc1ccc(-c2csc3ncnc(Sc4nnnn4C4CC4)c23)cc1`, the inhibition was -14.2% (inactive).

As to `CCOC(=O)NC(O)C(F)(F)C(F)(F)C(F)(F)C(F)(F)C(F)(F)C(F)F` (stereo not given), the inhibition was 27.7% (inactive).

`Cc1cc(C)[n+]2c(-c3ccccc3)csc2n1`: the inhibition was 80% (active).

As for `OCC1(Cc2ccccc2)CCCN(c2ccc(-c3ccccc3)nn2)C1` (stereo not given), the inhibition was 23.4% (inactive).

For the molecule `CCN1CCc2nc3ccccc3c(C(=O)NCc3ccc(OC)cc3)c2C1`, the inhibition is -11% (inactive).

As for `C(=Nn1c(-c2ccccc2)csc1=NCc1ccccc1)c1cccnc1`, the inhibition was 28.2% (inactive).

Turning to `O=c1[nH]n2c(=O)c3ccccc3nc2c2ccccc12`, the inhibition is 86% (active).

As to `O=c1ccc(-c2ccco2)nn1Cc1cccc2ccccc12`, the inhibition was 37% (inactive).

With `CCC(=NNc1ccnc2cc(Cl)ccc12)c1ccccc1`, the inhibition is 93.9% (active).

Take `CCCc1cc(=O)[nH]c(-n2nc(C)cc2NC(=O)c2ccc(C)cc2)n1`: the inhibition was 101% (active).

As to `CC(C)C1=CC2=CC[C@H]3[C@](C)(CO)CCC[C@]3(C)C2CC1` (stereo not given in full), the inhibition was 82.5% (active).

With `CSc1ncc(CNCCc2cccc(Cl)c2)c(N2CCCC(C)C2)n1` (stereo not given), the inhibition is 18% (inactive).

Regarding `Cc1cc(CSc2nnc(-c3ccc(C(C)(C)C)cc3)o2)no1`, the inhibition was 85.8% (active).

As to `COc1cccc(-c2ccccc2NC(=O)C2CCN(Cc3ccc(OC)c(C)c3)CC2)c1`, the inhibition was 92% (active).

On to `CCC(=O)Nc1cc(C)nn1-c1nc(C)c(C)c(=O)[nH]1`, for which the inhibition was 99.7% (active).

As for `COCC(=O)Nc1ccc(-c2cc(OC)cc(OC)c2)cc1`, the inhibition was 88.7% (active).

With `Cc1ccc(N=Nc2cn[nH]c2C)cc1`, the inhibition is -8.23% (inactive).

For the molecule `Cc1ccc(S(=O)(=O)NCCc2sc(-c3ccc(Cl)cc3)nc2C)s1`, the inhibition was 76.3% (active).

On to `CC(C)c1cccc(-c2nc3c(NCc4ccccn4)nccc3[nH]2)c1`, for which the inhibition was 82.7% (active).

Take `CCOC(C)C(=O)Nc1nc2c(s1)CC(c1ccccc1)CC2` (stereo not given): the inhibition was 35.4% (inactive).

For `CCc1ccc(/C=C/c2nc3ccccc3[nH]c2=O)cc1`, the inhibition was 26.4% (inactive).

On to `CCC(=O)N(Cc1ccco1)Cc1cc(NC(=O)c2ccccc2Cl)ccc1N(C)C1CCN(C)CC1`, for which the inhibition is 39.1% (inactive).

In the case of `N#CC1(NC(=O)COc2ccc(C(=O)c3ccc(F)cc3)cc2)CCCCC1`, the inhibition was 99.2% (active).

`CN(C)c1ccc(Nc2nc3ccccc3n3nnnc23)cc1`: the inhibition was 11.8% (inactive).

With `CCCOC(=O)c1cc(Br)ccc1NC(=O)c1ccc(C)nc1`, the inhibition was 8.93% (inactive).

Regarding `COc1ccc(-c2cc(C(F)(F)F)nc(S(C)(=O)=O)n2)cc1`, the inhibition was 101% (active).

As for `O=C(COc1ccccc1)NN=Cc1ccc(Br)cc1`, the inhibition is 89.4% (active).

Turning to `CN(C)c1ccc(C(=C2C=CC(=[N+](C)C)C=C2)c2ccc(N(C)C)cc2)cc1`, the inhibition was 59.1% (active).

For `CCCCN=C1SCC(c2cc(C)n(Cc3ccco3)c2C)=NN1C`, the inhibition is 44% (inactive).

Regarding `CCCCCCCCON1C(=O)C2C3C=CC(O3)C2C1=O` (stereo not given), the inhibition was 8.42% (inactive).

As for `CCCC1CCCC(=C\c2ccc(OC)cc2)/C1=N\OC(=O)NCC` (stereo not given), the inhibition is 57% (active).

Consider `CCOc1ccc(OCCOc2ccc(Cl)cc2)cc1`, for which the inhibition was 93.8% (active).

Turning to `NC(=O)C1(N2CCCCC2)CCN(c2nc(-c3ccc(Cl)cc3Cl)cs2)CC1`, the inhibition is -20.2% (inactive).

`Cc1cccc(-c2ccc(NC(=O)C3CCN(C(=O)Cn4cccn4)CC3)cc2)c1`: the inhibition result was “inactive”.

On to `CC(C)c1ccc(S(=O)(=O)NCC2CCCO2)cc1` (stereo not given), for which the inhibition is -25.1% (inactive).

`Cc1nc(-n2nc(-c3cccs3)cc2NC(=O)CCC2CCCC2)[nH]c(=O)c1C`: the inhibition was 101% (active).

In the case of `O=C(c1ccc2c(c1)OCO2)C1CCCN(Cc2nc3ccccc3s2)C1` (stereo not given), the inhibition result was “inactive”.

In the case of `Clc1cnc(NN=Cc2cccs2)c(Cl)c1`, the inhibition was -11.6% (inactive).

On to `Cc1cnc(C)c(Nc2nc(C(N)Cc3ccc(C(F)(F)F)cc3)cs2)n1` (stereo not given), for which the inhibition was 81.1% (active).

For `O=C1NC(=S)C(=Cc2ccc(-c3nc4ccccc4s3)o2)S1`, the inhibition is 77.4% (active).

Regarding `Cc1sc2nc[nH]c(=S)c2c1-c1ccccc1`, the inhibition was 87.7% (active).

As to `NC(Cc1ccc(F)cc1)c1csc(Nc2cc(Oc3ccccc3)ncn2)n1` (stereo not given), the inhibition is 54.2% (active).

`COc1ccc(OCCCCOc2ccccc2F)cc1`: the inhibition is 57.2% (active).

Consider `O=C(O)c1cccc2cccc(-c3cccc4cccc(C(=O)O)c34)c12`, for which the inhibition is 37% (inactive).

Turning to `N#Cc1c(F)cccc1NCCNc1nc2ccccc2o1`, the inhibition is -5.14% (inactive).

In the case of `O=C(NCCOc1ccc(C(F)(F)F)cc1)C1CSc2ccccc2O1` (stereo not given), the inhibition is 77.1% (active).

`O=C(Nc1cccc(Cl)c1)Oc1ccccc1-c1ccccc1`: the inhibition was 17.6% (inactive).

`OCC1(Cc2ccccc2F)CCCN(c2noc(-c3ccccc3)n2)C1` (stereo not given): the inhibition is 17.3% (inactive).

For `Cc1cn2nc(Sc3ccc4c(c3)OCCCO4)sc2n1`, the inhibition was 33.4% (inactive).

Take `Clc1cc(CNCC2COc3ccccc3O2)cc2c1OCCO2` (stereo not given): the inhibition was 11.4% (inactive).

In the case of `O=C(Nc1ncc(-c2ccccc2)s1)OCC(F)(F)F`, the inhibition is 0.3% (inactive).

With `Clc1ccc(OCCOC2OCCOC2OCCOc2ccc(Cl)cc2)cc1` (stereo not given), the inhibition is 76.8% (active).

Take `C=CCN(Cc1ccc(Cl)s1)C(=O)CSc1nnc(-c2ccc(C)cc2)o1`: the inhibition is 21.2% (inactive).

As for `O=C(c1cccc(OC(F)F)c1)N1CCN(Cc2ccc(-c3noc(-c4ccco4)n3)cc2)CC1`, the inhibition is 91.3% (active).

Consider `CCc1ccc(-c2noc(CSc3nnc(-c4ccc5c(c4)OCO5)o3)n2)cc1`, for which the inhibition was -23.7% (inactive).

For `O=C(O)CCC1NCC2CC1CN1CCCCC21` (stereo not given), the inhibition is 1.66% (inactive).

In the case of `CCOc1ccc(NC(=O)CCSc2nnc(C)s2)cc1`, the inhibition was 91.3% (active).

For `O=C(Nc1nc(C2CC2)cs1)c1cc2ccccc2cc1O`, the inhibition was 11.4% (inactive).

For `c1ccc(-n2nnnc2SCCNc2nc3ccccc3[nH]2)cc1`, the inhibition was 42.9% (inactive).

Regarding `CC1CCc2c(sc(NC(=O)CN3CCOC(C)C3)c2C#N)C1` (stereo not given), the inhibition was 30.6% (inactive).

Turning to `c1ccc2c(CCNc3ccc(Nc4ccncc4)cc3)c[nH]c2c1`, the inhibition was 72.8% (active).

As to `Cc1cc(C)cc(Nc2nc(-c3ccc(F)cc3)cs2)c1`, the inhibition is 51.7% (active).

Regarding `COCCNc1ncnc2c1c(-c1ccccc1)cn2-c1ccc(C)cc1`, the inhibition was 100% (active).

For the molecule `O=C(CCc1nnc(CCCCc2ccccc2)o1)NCC[C@@H]1C[C@@H]2C=C[C@H]1C2`, the inhibition was 78.5% (active).

For `CC(C)(O)C#Cc1ccc(C(=O)NCc2cnn(-c3ccc(F)cc3)c2)o1`, the inhibition is 36.3% (inactive).
